Data taken from PubChem BioAssay AID1347385 (Zoeller Lab, School of Medicine, Boston University, 2020).
In all, about 20,000 compounds went through this assay and about 85 (0.4%) were called active. The sample holds actives, similar compounds and a random draw of the others, so the mix is not that of the screen.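 How the source made its calls: active means cell survival signal 2 SD away from solvent-only control wells, confirmed on one or two retests; inactive means the rest.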

assay: compounds reducing fatty acid uptake into lipids – ZR-82 cells, Enamine library, screen 3, primary screen (AID 1347385); conditions: ZR-82 CHO cells, pyrene fatty acid UV survival, CellTiter Blue, peroxisome-deficient CHO-K1 mutant line, plus DGAT-1, DGAT-2 and ACAT inhibitors; at 10 µM unless noted;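 further: 3 h compound exposure then viability read about one day after UV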

| Compound | outcome |
| --- | --- |
| Fc1ccc(-c2nnc(-c3nnc(-c4ccc(F)cc4)c(-c4ccccc4)n3)nc2-c2ccccc2)cc1 | inactive |
| CCCSc1nsc(N)n1 | inactive |
| C#CC(CC)(CC)NC(=O)CCc1nc2sc3c(c2c(=O)[nH]1)CCCC3 | inactive |
| CCOC(=O)/C(=C\c1ccc(C)s1)c1nc2sc(C)c(C)c2c(=O)[nH]1 | inactive |
| CC1CCC2(CC1)NC(=O)N(CC1CC1(Cl)Cl)C2=O (centres undefined) | inactive |
| COc1ccc(C2=NN3C(C2)c2ccccc2OC32CCCC2)c(OC)c1 (centres undefined) | inactive |
| Cc1cc(C)c(C)c(S(=O)(=O)N(C)C2CCS(=O)(=O)C2)c1C (centres undefined) | inactive |
| O=C1C=CC(=O)N1c1ccc(Br)cc1 | inactive |
| Cc1cc(NC(=O)Cn2c(=O)/c(=C\c3ccc(C)s3)s/c2=C\C(=O)C(C)(C)C)no1 | inactive |
| O=C1NNS(=O)(=O)c2ccccc21 | inactive |
| CC1CNC(=O)NC1=O (centres undefined) | inactive |
| CCCCn1c(N)c(N(CC)C(=O)/C=C/c2ccco2)c(=O)[nH]c1=O | inactive |
| O=S(=O)(c1cc(Br)ccc1Br)N1CCCc2ccccc21 | inactive |
| C=CCNC(=S)NN=C1c2ccccc2-c2ccccc21 | inactive |
| Clc1ccc(Cl)c(-c2ccc(-c3ncc(-c4cccs4)o3)o2)c1 | inactive |
| O=C(CSc1ncnc2sc3c(c12)CCC3)N1CCCCC1 | inactive |
| COC(=O)C(C)N (centres undefined) | inactive |
| CC(C)=CCC/C(C)=C/C=N/Nc1ccc([N+](=O)[O-])cc1 | inactive [setting not given] |
| CCOc1cc(C)c(S(=O)(=O)N2CCCC2)cc1C(C)C | inactive |
| O=c1c(Cl)c(N2CCCC2)cnn1-c1ccccc1 | inactive |
| O=c1/c(=C/c2ccccc2I)sc2nc3ccccc3n12 | inactive |
| Nc1scc[n+]1Cc1cccc2cccnc12 | inactive |
| CCOC(=O)c1c(-c2ccc(C)o2)csc1N=Cc1c(O)[nH]c(=S)[nH]c1=O | inactive |
| CCOC(=O)c1c(C)[nH]c(C(=O)Cn2ncc(Cl)c(Cl)c2=O)c1C | inactive |

| Compound | outcome |
| --- | --- |
| OC(Cc1nc2ccccc2[nH]1)c1nc2ccccc2[nH]1 (centres undefined) | inactive |
| CC(=O)c1c(C)[nH]c(C(=O)OCC(=O)c2cc(C)n(CC3CCCO3)c2C)c1C (centres undefined) | inactive |
| CCCCNC(=S)N(C)/N=C1\C(=O)Nc2ccc([N+](=O)[O-])cc21 | inactive [setting not given] |
| O=C1CN(Cc2csc(-c3cccs3)n2)CCN1 | inactive |
| O=S(=O)(c1ccc(F)c(F)c1)N1CCN(c2ccc(O)cc2)CC1 | inactive |
| O=C1CSC2=NCN(c3ccccc3)CN12 | inactive |
| O=S(=O)(Oc1cccc2cccnc12)c1ccc2ccccc2c1 | inactive |
| O=C(O)CCN1C(=O)C2CC=CCC2C1=O (centres undefined) | inactive |
| C(=Nc1ccc2c(c1)OCO2)c1ccc2ncccc2c1 | inactive |
| FC(F)(F)C(=NCc1ccco1)NC1(C(Cl)(Cl)Cl)Oc2ccccc2O1 | inactive |
| O=S(=O)(c1ccc(F)cc1F)N1c2cccc3cccc(c23)S1(=O)=O | inactive |
| Cc1cc(C=C2Sc3ccccc3N2C)cc(C)[n+]1CCCn1ccnc1 | inactive |
| CC(C)CN(C(=O)CSc1nncn1C)C1CCS(=O)(=O)C1 (centres undefined) | inactive |
| CCNC(=S)N1CCN(S(=O)(=O)c2ccc(Cl)s2)CC1 | inactive |
| c1nc(N2CCN(c3ncnc4sc5c(c34)CCCC5)CC2)c2c3c(sc2n1)CCCC3 | inactive |
| Cc1cc(C(=O)Cn2cnc3c2c(=O)n(C)c(=O)n3C)c(C)n1CCC1=CCCCC1 | inactive |
| O=C(CSc1nc2sc3c(c2c(=O)n1C1CCCC1)CCCC3)N1CCCC1 | inactive |
| C=CCOc1c(Cl)cc(S(=O)(=O)c2cc(Cl)c(O)c(Cl)c2)cc1Cl | inactive |
| Oc1ccc(-c2onc3ccc(Cl)cc23)cc1 | inactive |
| Fc1ccc(NC(=S)NNc2ccnc3cc(Cl)ccc23)cc1Cl | inactive |
| C=CCn1c(SCc2c(C)noc2C)nc2sc3c(c2c1=O)CCC(C)C3 (centres undefined) | inactive |
| CN(C)C(=O)CN(C)C(=O)CN1C(=O)NC2(CCCCCC2)C1=O | inactive |
| Cn1nnc2c(=O)[nH]cc([N+](=O)[O-])c21 | inactive |
| S=C(N=P(c1ccccc1)(N1CCOCC1)N1CCOCC1)NCc1cn2ccccc2n1 | inactive |

| Compound | outcome |
| --- | --- |
| CCNc1n[nH]c(=S)s1 | inactive |
| COC(=O)c1noc(C(=O)OC)c1O | inactive |
| CCOC(=O)c1c(N)sc2c1CCCS2 | inactive |
| C(=N\n1c(-c2ccc(-c3ccccc3)cc2)csc1=NCCc1ccccc1)/c1ccccn1 | inactive [setting not given] |
| CCOC(=O)/C=C1\SCC(=O)N1CCSc1nnc(C)s1 | inactive |
| O=c1c(-c2cc3ccccc3o2)coc2ccccc12 | inactive |
| C=CCN=c1scc(-c2ccc(OC)cc2)n1/N=C/c1ccc(OC(F)F)cc1 | inactive [setting not given] |
| Nc1nc(SCC(=O)NCCN2CCOCC2)nc2sc3c(c12)CCC3 | inactive |
| O=C(O)c1sc2cc(F)ccc2c1Cl | inactive |
| CC(C)CN(C1CCS(=O)(=O)C1)S(=O)(=O)c1ccc(Cl)cc1 (centres undefined) | inactive |
| FC(F)Oc1ccc(C2Oc3ccccc3C3CC(c4ccccc4)=NN32)cc1 (centres undefined) | inactive |
| Clc1ccccc1C1Oc2ccccc2C2CC(c3ccc4c(c3)OCCO4)=NN21 (centres undefined) | inactive |
| Nc1ccc([N+](=O)[O-])c(OC(F)F)c1 | inactive |
| O=c1oc2ccccc2c(O)c1C=Nc1ccccc1Br | inactive |
| CC(N=C1NS(=O)(=O)c2ccccc21)C(=O)OC1CCOC1=O (centres undefined) | inactive |
| O=S1(=O)CCC(NC2CCCCC2)C1 (centres undefined) | inactive |
| O=C1Nc2ccc([N+](=O)[O-])cc2/C1=N/n1cnnc1 | inactive [setting not given] |
| C#CCN=Cc1c(O)n(CCOC)c(=S)[nH]c1=O | inactive |
| Clc1ccc(C=Nc2ccc3c(c2)OCO3)c(Cl)c1 | inactive |
| Cc1nc(SCC(=O)N2CCNC2=O)n(CC(C)C)c1C | inactive |
| CCOC(=O)c1sc2nc(C(C)Sc3ncnc4sc5c(c34)CCC5)[nH]c(=O)c2c1C (centres undefined) | inactive |
| NC(CSC12CC3CC(CC(C3)C1)C2)C(=O)O (centres undefined) | inactive |
| O=C(Nc1ccccc1)NC(NC(=S)Nc1ccc(I)cc1)C(Cl)(Cl)Cl (centres undefined) | inactive |
| S=C1NC(c2ccccc2)=NCN1N(c1ccccc1)c1ccccc1 | inactive |

| Compound | outcome |
| --- | --- |
| CCN(CC)[P+](N)(c1nc2ccccc2n1C)N(CC)CC | inactive |
| O=S(=O)(c1ccc(Cl)c(N=C2SCCN2C2CCCCC2)c1)N1CCOCC1 | inactive |
| O=[N+]([O-])c1ccc(NN=C2C3CC4CC(C3)CC2C4)c(S(=O)(=O)Nc2ccc(Cl)cc2)c1 | inactive |
| COc1ccc(C2=CC(c3ccc(OC)c(OC)c3)n3ncnc3N2)cc1OC (centres undefined) | inactive |
| CC(C)CC(C(=O)NNC(=O)c1ccco1)N1C(=O)C2CC=CCC2C1=O (centres undefined) | inactive |
| O=C(Nn1c(-c2cccs2)nc2sc3c(c2c1=O)CCCC3)c1cccs1 | inactive |
| O=C1OCC(CO)(CO)N=C1NNc1ccc(I)cc1 | inactive |
| O=c1/c(=C/c2ccc(F)cc2)sc2n1CCN=2 | inactive |
| c1ccc(C2=NNC(c3ccccc3)C2)cc1 (centres undefined) | inactive |
| O=[N+]([O-])/C(CN1CCOCC1)=C1/CCCN1 | inactive |
| O=[N+]([O-])c1ccc(-c2c[n+](=O)c3c(n2[O-])CCCCC3)cc1 | inactive |
| COC(=O)c1cc(C(O)(C(F)(F)F)C(F)(F)F)c(N=CN(C)C)s1 | inactive |
| FC(F)(F)C(=NC1(C(Cl)(Cl)Cl)Oc2ccccc2O1)Nc1ccccn1 | inactive |
| Cc1sc2ncnc(SCC(=O)c3c(N)n(CC(C)C)c(=O)n(C)c3=O)c2c1C | inactive |
| CCCN(CC1CC1)Cn1c(=S)sc2ccccc21 | inactive |
| O=S(=O)(Nc1ncccn1)c1ccc(NC(=S)Nc2cccnc2)cc1 | inactive |
| COc1cc(NC(=S)Nc2ccc(SC(F)F)cc2)cc(OC)c1OC | inactive |
| CN(C1CCCCC1)S(=O)(=O)c1ccc2c(c1)OCCCO2 | inactive |
| S=C(Nc1ccc(Cl)c(Cl)c1)NC12CC3CC(CC(C3)C1)C2 | inactive |
| C=CCNS(=O)(=O)c1ccc2c(c1)OCCO2 | inactive |
| Cc1noc(C)c1S(=O)(=O)Nc1ccc(NS(=O)(=O)c2ccc3c(c2)OCCCO3)cc1 | inactive |
| O=C1NC(c2ccc3c(c2)OCO3)C(C(=O)c2ccccc2)C(O)(C(F)(F)F)N1 (centres undefined) | inactive |
